YjeE inh – qHTS Assay for Inhibitors of YjeE. purified YjeE enzyme, qHTS inhibition assay. Potency, µM. actives 0.05% (n = 71,000)
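Fluorescence polarization of a BODIPY Texas Red–ADP probe (2 uM) bound to purified YjeE (10 uM) was read after 15 min room-temperature incubation with compounds. Loss of polarization marks inhibitors; ADP serves as titrated control.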
Pol III holo inh – qHTS Assay for Inhibitors of DNA Polymerase III Holoenzyme System; actives 0.25% (n = 71,000); Potency, µM (doses to about 57.1 µM); reconstituted DNA polymerase III holoenzyme replication, biochemical
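Reconstituted *E. coli* holoenzyme (0.35 nM Pol III, 1 nM beta, 154 nM SSB, 2 nM primase) was preincubated with compound for 15 min at RT. Synthesis on 1.4 nM ssM13Gori ran 35 min, then was stopped with PicoGreen/EDTA and read as dsDNA fluorescence.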
Tau fil binding – qHTS Assay for Tau Filament Binding. Microtubule-associated protein tau (Homo sapiens), P10636. recombinant tau filaments, thioflavin S fluorescence, 15 h; filaments grown with octadecylsulfate alongside compound. Potency, µM (highest dose often 57.1 µM). actives 2% (n = 71,000). AID 596, 2007;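 further: actives lower thioflavin S fluorescence by blocking filaments or displacing dye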
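Tau 2 uM in ThS buffer dispensed; compound added; 60 uM ODS added (finals 1 uM tau, 30 uM ODS); 15 h 37 C; fluor ex450/em510.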
Hsp90 Hop PPI – qHTS Assay for Disrupters of an Hsp90 Co-Chaperone Interaction; AlphaScreen TPR2A-His6 binding biotin-Hsp90 C-terminal peptide; Potency, µM (titrated, usually from 57 µM); Hsp90 C-terminal peptide / TPR2A (Hop) interaction, human; AID 595, 2007; actives 0.44% (n = 71,000); active means well fitted curve in either direction with a large enough effect; inconclusive means small, poorly fitted or top-dose-only effect, or another doubt
BRCT PPI green – qHTS Assay for Inhibitors of BRCT-Phosphoprotein Interaction (Green Fluorophore); Potency, µM (highest dose often 76.9 µM), usual class: inhibitors; BRCA1 BRCT-phosphopeptide binding, green fluorescence polarization; AID 875, 2007; actives 0.05% (n = 75,000); Breast cancer type 1 susceptibility protein (Homo sapiens), P38398
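Fluorescence polarization: His-tagged BRCT (~35 kDa BRCA1 C-terminus, 250 nM) bound to 100 nM fluorescein-labeled phosphorylated 10-aa BACH1 peptide, pH 7.3 phosphate buffer with DTT and Tween 20. Compounds incubated 12 min at room temperature; inhibition read as lowered polarization.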
BRCT inh red – qHTS Assay for Inhibitors of BRCT-Phosphoprotein Interaction (Red Fluorophore); Breast cancer type 1 susceptibility protein (Homo sapiens), P38398; BRCT-phosphopeptide binding, red fluorescence polarization; Potency, µM (highest dose often 76.9 µM), usual class: inhibitors; actives 0.03% (n = 75,000); AID 892, 2007
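Rhodamine-labelled pBACH1 10-mer (100 nM) bound to BRCT domain (100 nM) at pH 7.3; compounds incubated 12 min room temperature, polarization read. Free peptide defines full inhibition; unlabelled decapeptide titrated as control.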
Large screens that a line does not name were inactive. In the library only some 2.4% were active in any assay of this set; here they are far more common. Unless noted, the call rests on the fitted dose curve; in most records, active means well fitted curve in the direction sought with a large enough effect; inconclusive means small, poorly fitted or top-dose-only effect, or another doubt; inactive means no such curve, though single readings can be large; an effect the other way counts as inactive or inconclusive.

N#CCCn1cc(C(CC(=O)c2ccccc2)C(=O)O)c2ccccc21 (stereo unspecified)	none
O=C1c2oc3ccc(F)cc3c(=O)c2C(c2cccc(O)c2)N1CCCN1CCOCC1 (stereo unspecified)	none
CCOc1ccc(C2c3c(oc4cc(C)c(C)cc4c3=O)C(=O)N2CCCN2CCOCC2)cc1 (stereo unspecified)	Tau fil binding 16µM
CN1CCN(C(=O)c2cc3nc(-c4ccc(Cl)cc4)cc(C(F)(F)F)n3n2)CC1	Tau fil binding 2.51µM
CN1CCN(c2ncc3nc(-c4ccc(F)cc4)c(=O)n(C4CC4)c3n2)CC1	none
COc1cccc(Cn2c(=O)c(-c3ccc(F)cc3)nc3cnc(N(C)C)nc32)c1	none
Cc1cccc(-n2c(SCC(=O)Nc3nnc(C)s3)nnc2-c2ccoc2C)c1	Tau fil binding 16µM, Hsp90 Hop PPI inconclusive
O=C(CCN1CCCCC1)c1csc2ccccc12	none
CC1Cc2ccccc2N1Cc1nc2scc(-c3cccs3)c2c(=O)[nH]1 (stereo unspecified)	Tau fil binding 13µM
Fc1ccc(CNc2nc(-c3ccco3)cc(C(F)(F)F)n2)cc1	Tau fil binding inconclusive, Hsp90 Hop PPI inconclusive
COc1ccc2nc(N3CCCCC3)c(C#N)cc2c1	Hsp90 Hop PPI 25.1µM
O=c1cnc2cnc(Nc3ccccc3)nc2n1C1CC1	none
CCOc1ccc(C2c3c(oc4ccccc4c3=O)C(=O)N2CCCN2CCOCC2)cc1 (stereo unspecified)	none
O=C(Nc1cccc(Cl)c1)Nc1ccc2c(c1)OCO2	Tau fil binding 13µM
CCN(CC)CCNC(=O)Cc1nn(CC)c(=O)c2ccccc12	none
COc1ccc(CNc2ncnc3ccc(-c4cccc(NS(C)(=O)=O)c4)cc23)c(OC)c1	none
Cc1noc(C)c1C(=O)N1CCC[C@@]2(CCN(C(c3ccccc3)c3ccccc3)C2)C1	none
CNC1C(O)C(O[C@H]2C(O)[C@@H](OC3OC(CN)=CCC3N)[C@H](N)C[C@@H]2N)OC[C@]1(C)O (stereo partly specified)	none (no result: YjeE inh, Pol III holo inh, Tau fil binding, Hsp90 Hop PPI)
N=C(N)SCCc1ccc(OCc2ccc([N+](=O)[O-])cc2)cc1	Tau fil binding 32µM
COc1ccc(C2c3c(oc4ccc(C)cc4c3=O)C(=O)N2c2cc(C)ccn2)cc1OC (stereo unspecified)	Tau fil binding inconclusive
O=C(CSc1ccc2nnc(-c3ccccc3)n2n1)N1CCN(c2ccccc2)CC1	Tau fil binding 1.58µM
O=C(CSc1nnc(C2COc3ccccc3O2)o1)Nc1nccs1 (stereo unspecified)	Hsp90 Hop PPI 13µM
Cc1cc(O)c(C(C)(C)C)cc1Sc1cc(C(C)(C)C)c(O)cc1C	Tau fil binding 20µM
CC(C)c1cccc2cc3c(nc12)-c1cccc(=O)n1C3	none
CCOC(=O)Nc1ccc2c(c1)Nc1ccccc1S2	Tau fil binding inconclusive, Hsp90 Hop PPI inconclusive
Cc1nn(-c2ccccc2)c2c1C(c1cccnc1)N1C=C(S(=O)(=O)N3CCCCC3)C=CC1=N2 (stereo unspecified)	Tau fil binding 16µM, Hsp90 Hop PPI inconclusive
Cc1nc(NCc2ccccc2)[nH]c(=O)c1CCC(C)C	Tau fil binding 15.8µM
CC1(C)Oc2cc3c(cc2O1)OC(C)(C)O3	none (no result: YjeE inh, Pol III holo inh, Tau fil binding, Hsp90 Hop PPI)
Cc1c2oc3c(C)ccc(C(=O)N[C@@H]4C(=O)N[C@H](C(C)C)C(=O)N5CCC[C@H]5C(=O)N(C)CC(=O)N(C)[C@@H](C(C)C)C(=O)O[C@@H]4C)c3nc-2c(C(=O)N[C@@H]2C(=O)N[C@H](C(C)C)C(=O)N3CCC[C@H]3C(=O)N(C)CC(=O)N(C)[C@@H](C(C)C)C(=O)O[C@@H]2C)c(N)c1=O	Pol III holo inh 0.02µM
CCN1CCCC1CNC(=O)c1ccc(Cc2nc3ccccc3[nH]2)cc1 (stereo unspecified)	none (no result: YjeE inh, Pol III holo inh, Tau fil binding, Hsp90 Hop PPI)
O=c1cc(O)cc(/C=C\c2ccc(O)c(O)c2)o1	Pol III holo inh 6.31µM, Hsp90 Hop PPI 12.6µM
COCCn1c(=O)c(-c2ccc(F)cc2)nc2cnc(Oc3cccc(Cl)c3)nc21	none
Cc1ccc(C2NC(=O)NC3=C2CCc2ccccc23)cc1 (stereo unspecified)	Tau fil binding 20µM
CCOC(=O)Nc1ccc2c(c1)N(C(=O)N1CCN(C)CC1)c1ccccc1S2	Tau fil binding 15.8µM, Hsp90 Hop PPI inconclusive
CCOC(=O)c1c(C)oc2c1c(C(c1ccncc1)N1CCOCC1)c(O)c1ccccc12 (stereo unspecified)	Tau fil binding 13µM
CCc1ccc(C2CC(c3ccccc3Cl)Nc3nc(N)nn32)cc1 (stereo unspecified)	Tau fil binding 20µM
CC(C)C12CN3CC(C(C)C)(CN(C1)C31C(=O)Nc3ccccc31)C2=O (stereo unspecified)	Tau fil binding 16µM
CC(C)(C)N1C(=O)[C@H]2[C@@H]3[C@H](O)[C@H](O)CC(=O)[C@H]3CC[C@H]2C1=O	none (no result: YjeE inh, Pol III holo inh, Tau fil binding, Hsp90 Hop PPI)
CC(C)(C)c1cc(O)c(C(C)(C)C)cc1O	Tau fil binding inconclusive
N#C/C(=C\c1ccc(O)c(O)c1)C(=O)NCCCCc1ccccc1	Tau fil binding inconclusive
c1ccc2c(c1)nnn1c3ccccc3nc21	Tau fil binding 7.94µM
N#Cc1cc2sc3nnc(-c4ccncc4)n3c2cc1C#N	Tau fil binding 7.9µM
CCc1ccc(C2CC(c3ccccc3)Nc3nc(N)nn32)cc1 (stereo unspecified)	none
C=CCN(CC=C)c1nc2ccccc2nc1C(C#N)C(=O)OCCOC (stereo unspecified)	none
N=C1[C@@H](O)[C@]2(I)c3ccccc3N3C(=N)[C@H](O)[C@@H]4c5ccccc5N1[C@@H]4[C@@H]32	Tau fil binding 1µM
COC(=O)c1ccc(C(NC(=O)OCc2ccccc2)/C(F)=C/[C@@H](C)C(=O)NCCO)cc1 (stereo partly specified)	none
CC1=NN(C(=O)c2ccncc2)C(=O)[C@@H]1N=Nc1ccc2ccccc2c1	Tau fil binding 1.58µM
N#Cc1cc2sc3nc4ccccc4n3c2cc1C#N	none
COc1ccc(Br)cc1CNc1ccc(O)cc1	Tau fil binding 31.6µM, Hsp90 Hop PPI inconclusive
CCOC(=O)CN1CC23C=CC(O2)C(C(=O)Nc2cc(OC)ccc2OC)C3C1=O (stereo unspecified)	Tau fil binding 12.6µM

Screening results as filed in PubChem BioAssay.
